# Measured values published in PubChem BioAssay (NCATS).
# Where “and” joins values, the source holds several entries; their conditions need not be identical. Equal values may be shown once. Results filed as inconclusive are left out. A number with no mark means an inactive call. Calls of active or inactive are those of the source. The call rests on the fitted dose curve; in most records, active means well fitted cell-killing curve with a large enough effect in the repeat runs; inconclusive means weak or mixed curves; inactive means flat fitted curve, though single readings scatter.
# Test: qHTS assay for small molecule agonists of the antioxidant response element (ARE) signaling pathway measured by Nrf2-dependant transcriptional activity - cell viability counter screen (AID 720653)
# Conditions: ARE-bla HepG2 viability, CellTiter-Glo ATP luminescence, 16 h; max response: active compounds read low
# Text: National Center for Advancing Translational Sciences [NCATS] NIH Chemical Genomics Center [NCGC] U.S. Environmental Protection Agency [EPA] National Institutes of Environmental Health Sciences [NIEHS] National Toxicology Program [NTP] Assay Overview: Oxidative stress has been implicated in the pathogenesis of a variety of diseases ranging from cancer to neurodegeneration. The antioxidant response element (ARE) signaling pathway plays an important role in the amelioration of oxidative stress. The CellSensor ARE-bla HepG2 cell line (Invitrogen) can be used for analyzing the Nrf2/antioxidant response signaling pathway. Nrf2 (NF-E2-related factor 2) and Nrf1 are transcription factors that bind to AREs and activate these genes. The CellSensor ARE-bla HepG2 cell line contains a beta-lactamase reporter gene under control of the Antioxidant Response Element (ARE) stably integrated into HepG2 cells. The activation of the report gene under culture conditions can be detected by fluorescence intensity. The cytotoxicity of the compounds against the ARE-bla HepG2 cell line was quantified by measuring the intracellular ATP content.
# Assay Protocol Summary: ARE-bla HepG2 cells were dispensed at 2,000 cells/5 ul/well in 1536-well black wall/clear bottom plates using a Multidrop Combi (ThermoFisher Scientific, Waltham, MA) dispenser. After the assay plates were incubated at 37C/5% CO2 for 5 hrs, 23 nL of compounds dissolved in DMSO, positive controls or DMSO only was transferred to the assay plate by a pintool work station (Kalypsys, San Diego, CA). The plates were incubated at 37C/5% CO2 for 16 hrs. After 1 uL of LiveBLAzer B/G FRET substrate was added using a Flying Reagent Dispenser (FRD) (Aurora Discovery, San Diego, CA), the assay plates were incubated at room temperature for 2 hrs. The fluorescence intensity was measured by an Envision (PerkinElmer, Shelton, CT) plate reader. Cell viability using CellTiter Glo viability assay (Promega, Madison, WI) was also measured by adding 4 ul/well of CellTiter-Glo reagent into the same assay plate using a FRD. After 30 min incubation at room temperature, the luminescence intensity in the plates was measured using a ViewLux (PerkinElmer) plate reader.
# On the % scale 0 is the no-effect control and ±100 the full control effect; potency means the concentration at half of the fitted maximal effect.
SMILES,max response,Potency
CC(C)C(C)(C)C(C)(C)C(C)(C)S,-4.36% and 4.23%,–
CC(=O)OC/C=C(C)/C=C/C=C(C)/C=C/C1=C(C)CCCC1(C)C,6.19% and 7.05%,–
CCCC(=O)c1cc(O)c(O)cc1O,-22.5%,–
Cc1cc(C(C)(C)C)c(O)c(C(C)(C)C)c1,-5.59% and 4.89%,–
c1ccc2occc2c1,3.88% and -20.4% and 16.8%,–
CCCCCCCCCCCCCCCC[n+]1ccccc1,-10.4%,–
OCCOCCN1CCN(C(c2ccccc2)c2ccc(Cl)cc2)CC1 (stereo unspecified),-5.74%,–
CCCCC(CC)COC(=O)c1ccccc1C(=O)O (stereo unspecified),4.74% and -13.7%,–
Cc1ncc(CO)c(CO)c1O,-5.07%,–
COc1cc(C=O)ccc1O,-6.02% and -3.47%,–
OCc1c[nH]c2ccccc12,3.93%,–
O=C(Oc1ccccc1)c1ccccc1O,-7.62% and 5.57%,–
C1=CC2C3C=CC(C3)C2C1 (stereo unspecified),-2.11%,–
COC(=O)c1c(Cl)c(Cl)c(C(=O)OC)c(Cl)c1Cl,-11.1%,–
Oc1ccccc1,-6.78% and -2.25% and 3.75%,–
CC(C)(c1ccc(O)cc1)c1ccc(O)cc1,-12.4% and -0.346% and -0.0074%,–
CN1C(=O)c2ccccc2C1=O,-2.52%,–
CCCCCCCCCCCC[N+](C)(C)Cc1ccccc1,-5.65%,–
O=C(c1ccccc1)c1ccccc1,6.09% and -10.7%,–
O=C(NO)c1ccccc1,-9.7%,–
Cc1ccc(O)cc1,-5.41%,–
O=C(Oc1ccccc1)c1cccc(C(=O)Oc2ccccc2)c1,-2.16%,–
Brc1ccccc1-c1ccccc1,3.59%,–
Nc1c2ccccc2nc2ccccc12,–,31.6 µM (active)
CC(C)(C)c1ccc(O)c(O)c1,-2.01% and -13.6%,–
Nc1ccc(O)cc1,-19.2%,–
